A3A deaminase – APOBEC3A ssDNA deaminase inhibitors, primary screen, selectivity assay for APOBEC3G inhibitor project, biochemical, FAM/TAMRA oligo cleavage fluorescence | recombinant A3A, FAM/TAMRA ssDNA deamination fluorescence | inhibition, % at 20 µM | 0.41% of 330,000 active;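 active = at least 40% inhibition at 20 µM here, with at most 30% in a related deaminase screen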;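 also: plate controls were A3A with DMSO for no effect and wells lacking A3A enzyme for full effect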
Wnt act – Wnt/beta-catenin pathway activators, primary screen, cell-based, plate reader, single point; Wnt/beta-catenin reporter cell assay, activator; activation, % at 9.35 µM; 1.2% of 300,000 active; AID 743398, 2014; in the data active = activation above about 30%, passing the limit was not always enough;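 also: 0% = neutral control wells and 100% = positive control wells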
PHOSPHO1 inh – PubChem AID 1565. Phosphoethanolamine/phosphocholine phosphatase (Homo sapiens), Q8TCT1. recombinant PHOSPHO1, absorbance phosphatase assay. inhibition, % at 13.3 µM. 1.1% of 290,000 active; in the data active = inhibition above about 60%
Target sequence (Q8TCT1 whole entry, looked up): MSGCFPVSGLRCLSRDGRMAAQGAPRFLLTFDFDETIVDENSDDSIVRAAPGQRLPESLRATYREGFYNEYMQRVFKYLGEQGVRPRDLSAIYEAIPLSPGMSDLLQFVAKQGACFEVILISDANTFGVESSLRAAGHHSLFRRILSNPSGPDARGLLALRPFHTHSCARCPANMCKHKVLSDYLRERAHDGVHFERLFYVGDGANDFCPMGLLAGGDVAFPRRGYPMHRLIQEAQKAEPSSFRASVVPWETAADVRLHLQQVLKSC
A3G deaminase – APOBEC3G DNA deaminase inhibitors, primary screen, biochemical, fluorescence, single-stranded DNA substrate, uHTS; DNA dC->dU-editing enzyme APOBEC-3G (Homo sapiens), Q9HC16; recombinant A3G, ssDNA deamination FAM/TAMRA fluorescence; inhibition, % at 20 µM; 0.28% of 330,000 active;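 active = inhibition of at least 40% at 20 µM, with no more than 30% in the related APOBEC3A deaminase screen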;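 also: plate controls were DMSO wells with A3G for no effect and wells lacking A3G enzyme for full effect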
MITF TRPM1 HTS – activators of MITF-driven TRPM1 promoter reporter, primary screen, cell-based, SK-MEL-5, luciferase, single point; SK-MEL-5 TRPM1-promoter luciferase, 24 h; % of positive control, neutral wells = 0; activation, % at 12.5 µM; 0.75% of 300,000 active;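 active = mean activation of at least 80% with every replicate also reaching 80%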;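 also: 0% = neutral control wells and 100% = parthenolide positive control wells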
esBAF inh – Bmi1 luciferase reporter increase in mESCs, primary screen, esBAF inhibitor project, mouse ES cells, Bmi1 luciferase knock-in, single point. 24 h; 100% = twice the neutral-well signal. reporter increase, % at 12.5 µM. 2% of 350,000 active; in the data active = activation above about 40%;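 also: 0% = median of the plate's neutral control wells and 100% = double that signal; a rise in the Bmi1 reporter signal indicates esBAF inhibition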
APOBEC3A confirm – APOBEC3A deaminase inhibitors, retest, confirmation, selectivity assay for APOBEC3G inhibitor project, biochemical, single concentration, fluorescence readout; recombinant A3A, ssDNA deaminase UDG fluorescence assay; 63% of 1,400 active; shares compounds with A3A deaminase; inhibition, % at 20 µM;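 active = inhibition reaching a set limit, 80% of the first screen's cutoff, at 20 µM in any replicate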;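 also: plate controls were DMSO wells with A3A for no effect and wells lacking A3A enzyme for full effect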
UDG A3A counter – E. coli UDG inhibitors, confirmation, counter-screen for APOBEC3A inhibitor project, biochemical, single concentration, fluorescence, FAM/TAMRA oligo | shares compounds with A3A deaminase | UDG counterscreen, FAM/TAMRA uracil oligo fluorescence | inhibition, % at 20 µM | 1,000 tested, under 10 active | AID 504714, 2011; call rule not given here
APOBEC3G confirm – APOBEC3G deaminase inhibitor retest, confirmation, biochemical, fluorescence, single-stranded DNA substrate, single concentration; shares compounds with A3G deaminase; recombinant A3G ssDNA deaminase, UDG/FAM-TAMRA fluorescence; inhibition, % at 20 µM; 72% of 890 active; AID 493152, 2011;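 active = inhibition reaching a set limit in any replicate at 20 µM, the limit being 80% of the first screen's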
UDG A3G counter – E. coli UDG inhibitors, confirmation, counter-screen for APOBEC3G inhibitor project, biochemical, single concentration, fluorescence, FAM/TAMRA oligo | shares compounds with A3G deaminase | UDG counterscreen | inhibition, % at 20 µM | 710 tested, under 10 active;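 active = compounds giving 40% or more inhibition at 20 µM in any one of the three replicates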;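 also: plate controls were DMSO wells with UDG and oligo for no effect and DMSO wells lacking both for full effect; inhibitors lower the FAM signal released by uracil excision and alkaline cleavage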
Target sequence (P12295 whole entry, looked up): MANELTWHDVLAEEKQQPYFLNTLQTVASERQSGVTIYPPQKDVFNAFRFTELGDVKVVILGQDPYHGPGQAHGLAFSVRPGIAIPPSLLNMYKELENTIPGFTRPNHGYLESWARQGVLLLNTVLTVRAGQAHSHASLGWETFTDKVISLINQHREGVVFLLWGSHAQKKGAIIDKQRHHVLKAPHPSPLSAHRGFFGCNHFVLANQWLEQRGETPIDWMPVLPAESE
An asterisk follows results filed as active; . = no result shown. This is a sample that favours compounds with a hit; in the whole collection about 3.6% have one here.

SMILES	A3A deaminase	Wnt act	PHOSPHO1 inh	A3G deaminase	MITF TRPM1 HTS	esBAF inh	APOBEC3G confirm	UDG A3G counter	others
COc1ccc(-c2nc(C#N)c(NCCN(C)C)o2)cc1	0	2	.	1	7	-5	.	.
N#C/C(=C\c1ccc([N+](=O)[O-])o1)c1nc2ccccc2[nH]1	2	-15	-4	1	.	.	.	.
CCc1c(C)sc(NC(=O)Cn2nc(C)c([N+](=O)[O-])c2C)c1C(N)=O	0	-5	-7	52*	-6	.	24*	-4
COc1ccc(N(CC(=O)N2CCCCCC2)S(=O)(=O)c2ccccc2[N+](=O)[O-])c(OC)c1	50*	-2	22	17	0	-5	.	.	APOBEC3A confirm=62*;UDG A3A counter=-2
N/C(=N\OC(=O)c1cccc(Br)c1)c1ccc(Br)cc1	-1	.	34	-3	3	5	.	.
CCc1ccc2oc(=O)cc(CN(C)Cc3ccccc3)c2c1	-4	.	16	2	3	11	.	.
CCCn1c(=O)c2sccc2n2c(CCCC(=O)NCc3ccco3)nnc12	46*	-3	29	15	-8	-11	.	.	APOBEC3A confirm=34*
O=c1c2ccccc2sn1-c1ccc(S(=O)(=O)N2CCCC2)cc1	4	.	-18	78*	-15	17	83*	.
N/C(=N\c1nc2ccccc2o1)NC(=O)c1cccc(Br)c1	2	4	-2	-8	.	.	.	.
C[C@H](CO)N1C[C@H](C)[C@H](CN(C)S(=O)(=O)c2cn(C)cn2)OCCCC[C@H](C)Oc2ccc(NS(=O)(=O)c3ccc(Cl)cc3)cc2C1=O	.	.	.	.	.	7	.	.
O=C1C(=O)N(CCO)C(c2ccc(Br)cc2)/C1=C(\O)c1ccccc1 (stereo not drawn)	-7	4	19	45*	.	3	-59	-2
CCOC(=O)/C=C/C(=O)Nc1cccc([N+](=O)[O-])c1	4	.	-7	40*	-13	.	64*	4
O=C(Nc1ccc(F)cc1)Oc1ccccc1N1CCOCC1	-1	2	3	-6	.	.	.	.
C[n+]1ccccc1/C=C/c1cc(Br)ccc1O	50*	-1	-18	15	-1	4	.	.	APOBEC3A confirm=26*;UDG A3A counter=-3
CCCCn1c(=O)c2ccccc2n2c(=S)[nH]nc12	-5	-3	-47	40*	-2	-10	71*	1
Cc1cc(NC(=O)c2cc(CC(C)C)on2)no1	-1	-1	-6	-5	.	31	.	.
COc1cc(/C=N/n2cc(-c3ccccc3)[nH]c2=S)cc(OC)c1O	-14	1	25	46*	-10	6	85*	1
Cc1cc(NC(=O)CSc2nnc(-c3ccc(O)cc3)o2)no1	-9	0	24	-6	8	12	.	.
O=c1c2ccccc2n2c(=S)[nH]nc2n1-c1ccccc1	-6	0	43	58*	-7	-8	69*	-2
O=C(C[C@@H]1CC[C@H](NS(=O)(=O)c2ccc(F)cc2)[C@@H](CO)O1)NCCc1ccncc1	.	.	.	.	.	1	.	.
CCC(C)C(NC(N)=O)C(=O)Nc1ccc(C)c(Cl)c1 (stereo not drawn)	56*	.	-4	6	-7	.	.	.	APOBEC3A confirm=2
Cc1cc(-c2csc(N)n2)c(C)n1CCC(C)C	6	.	102*	40*	-35	-3	13	.
COCc1cc(C)c(C#N)c(=S)[nH]1	2	1	42	80*	.	-7	79*	-3
CCNc1nc(NCC)n2c(SCC(=O)Nc3ccc(CC)cc3)nnc2n1	3	.	.	49*	-4	.	47*	-1
C/C=C/c1ccc([C@H]2[C@H](CO)N3CCCCN(S(=O)(=O)c4ccc(F)cc4)C[C@@H]23)cc1	.	.	.	.	.	-6	.	.
SMILES	A3A deaminase	Wnt act	PHOSPHO1 inh	A3G deaminase	MITF TRPM1 HTS	esBAF inh	APOBEC3G confirm	UDG A3G counter	others
COc1ccc(NC(=O)N(C)C[C@@H]2Oc3ncc(C#C[C@H](C)O)cc3C(=O)N([C@@H](C)CO)C[C@H]2C)cc1	.	.	.	.	.	-2	.	.
CC[n+]1c(/C=C/c2ccc(OC(C)=O)c(OC)c2)ccc2ccccc21	53*	17	1	20	97*	83*	.	.	APOBEC3A confirm=58*
CCCCNC(=O)[C@H]1C[C@H]1[C@@H](O)[C@H](CO)NC(=O)[C@H](Cc1ccccc1)NC(=O)OC(C)(C)C	66*	0	-2	-8	10	-5	.	.	APOBEC3A confirm=-9;UDG A3A counter=-1
COc1ccc(NC(C)=[N+](C)CCNS(=O)(=O)c2ccc(Cl)cc2)cc1	46*	-2	-23	14	5	-2	.	.	APOBEC3A confirm=29
C[C@H](CO)N1C[C@H](C)[C@@H](CN(C)Cc2ccccc2)Oc2c(NC(=O)NC3CCCCC3)cccc2C1=O	.	.	.	.	.	-4	.	.
C/C=C/c1cnc2c(c1)C(=O)N([C@@H](C)CO)C[C@H](C)[C@H](CN(C)C(=O)Nc1ccc(C(F)(F)F)cc1)O2	.	.	.	.	.	8	.	.
COC(=O)c1ccc(NCC(=O)Nc2cc(C)cc(C)c2)cc1	50*	1	-12	18	5	-7	.	.	APOBEC3A confirm=1
O=c1c2ccccc2sn1-c1ccc(S(=O)(=O)N2CCCCC2)cc1	-2	.	.	64*	-5	-4	65*	2

From PubChem BioAssay
